Data on 57 compounds can be found in PubChem BioAssay AID504706 (National Center for Advancing Translational Sciences (NCATS), 2011).

Among all 320,000 compounds or so, about 200 (0.062%) were called active. About 6% were inconclusive and are not listed. This is one part of a sample in which actives are shown more often than they occur. Values without a mark were called inactive. The call rests on the fitted dose curve; in most records, active means well fitted activation curve with a large enough effect; inconclusive means small, poorly fitted or top-dose-only effect; inactive means no such curve, though single readings can be large or run the other way.
Potency means the concentration at half of the fitted maximal effect.

The nature of this test: qHTS assay for re-activators of p53 using a Luc reporter. Further: nearly all actives have a fitted effect of over 45% in size. On activity change, positive = activation: % of control where 0% means no effect. Particulars: H1299 p53-A138V BP100-luciferase reporter, luminescence, 24 h; series mostly up to 92.2 µM; activity change, positive = activation: at the top concentration. The essentials: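 H1299 (p53-null), stable ts p53-A138V + BP100-Luc; 1000 cells/well, Opti-MEM/10% FBS; cpd 4 pt, 1:5; 24 h, 37 deg C, 5% CO2; detection reagent 10 min RT; luminescence.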
As to `CN(C)C(=O)CCc1ccc2c3c([nH]c2c1)[C@]1(C)[C@@H](C(=O)N2CCCCC2)C[C@H](CC(=O)NCCC2=CCCCC2)C(=O)N1CC3`, the “activity change, positive = activation” value is -5.25%.

For the compound `CN(C(=O)CSc1cccc[n+]1[O-])C1CCCCC1`, the “activity change, positive = activation” value is 12.6%.

`C#CCOCCOCCOCCNc1nc(N2CCN(C(=O)[C@H](CCC(=O)O)n3cc(CN)nn3)CC2)nc(N2CCN(C(=O)[C@H](CCC(=O)O)n3cc(CN)nn3)CC2)n1`: the “activity change, positive = activation” value was -3.28%.

Turning to `Cc1nn(-c2ccccc2)c(Cl)c1/C=C/C(=O)c1ccc(O)cc1`, the Potency is 22.4 µM (active).

Consider `CC[C@]12c3[nH]c4cc(CCC(=O)N(C)C)ccc4c3CCN1C(=O)[C@@H](CC(=O)NCCCn1ccnc1)C[C@@H]2C(=O)N1CCN(C(=O)C2CC2)CC1`, for which the “activity change, positive = activation” value is -3.3%.

As for `COc1cc(/C=C/C(=O)Nc2ccc(OC)c(S(=O)(=O)N3CCOCC3)c2)ccc1OCC#N`, the “activity change, positive = activation” value was -10.6%.

With `CSc1ccc(/C=N/NC(=O)c2cccc(Cl)c2)cc1`, the Potency is 10 µM (active).

With `O=C1CCC/C=C\C[C@@H](CC(=O)N(CCO)Cc2ccccc2)C(=O)NCCO1`, the “activity change, positive = activation” value is 7.41%.

As for `Cc1cccc(C)c1Nc1nnc(SCC(=O)NCCCN2CCCC2=O)s1`, the “activity change, positive = activation” value is 3.39%.

Take `CCCCNC(=O)C(C)N(CCN(C)C)C(=O)CCCCCN1C(=O)NC(c2ccc(Cl)cc2)C(C(=O)OCc2ccccc2)=C1C` (configuration not stated): the “activity change, positive = activation” value was -8.52%.

`CCCCNS(=O)(=O)CCNCc1ccccc1OC`: the “activity change, positive = activation” value was -5.63%.

On to `O=C1c2ccccc2[C@@H]2C[C@@H](O)[C@H](Nc3ccccc3Cl)CCN12`, for which the “activity change, positive = activation” value was 0.658%.

On to `O=C(C[C@@H]1C/C=C\CCC(=O)OC[C@@H]2CCCN2C1=O)NCCO`, for which the “activity change, positive = activation” value was -5.06%.

Regarding `CC(=NNC(=O)c1ccc2nc[nH]c2c1)c1ccc(Br)cc1`, the “activity change, positive = activation” value was 5.89%.

`COc1cccc(CNC(C)C(=O)Nc2ccc(S(=O)(=O)N3CCCC3)cc2)c1` (configuration not stated): the “activity change, positive = activation” value was -4.27%.

On to `COc1ccc(C(=O)COC(=O)CN2C(=O)C3CC=CCC3C2=O)c(OC)c1` (configuration not stated), for which the “activity change, positive = activation” value is -10.4%.

As for `COc1ccc(/C=C/C(=O)OCC(=O)NC2CCCCCC2)cc1OC`, the “activity change, positive = activation” value is -1.46%.

Regarding `CC(C)(C)OC(=O)C1=C(CO)CS[C@@H]2[C@H](NC(=O)Cc3ccccc3)C(=O)N12`, the “activity change, positive = activation” value is 7.32%.

As for `Brc1ccc(-c2noc(-c3ccccc3)n2)o1`, the “activity change, positive = activation” value was 24.1%.

Turning to `O=C(N/N=C/c1ccc(Cl)c(Cl)c1)c1ccc2nc[nH]c2c1`, the “activity change, positive = activation” value is 13.3%.

Turning to `COC(=O)c1ccc(/C=C/c2c(-c3ccc(OC)cc3)sc3ccccc23)cc1`, the “activity change, positive = activation” value is 1.3%.

Turning to `CC(=O)Nc1ccc(/C=C/C(=O)c2ccccc2)cc1`, the Potency was 15.8 µM (active).

On to `CC1O[C@@H](OC2C(O)C(C)O[C@H](OC(=O)[C@]34CCC(C)(C)C[C@H]3C3=CCC5[C@@]6(C)CC(O)C(O[C@@H]7OC(CO)C(O)[C@@H](O)[C@@H]7O)[C@@](C)(C(=O)O)C6CC[C@@]5(C)[C@]3(CO)CC4)C2O[C@H]2OC(C)[C@@H](O[C@@H]3OCC(O[C@@H]4OC(CO)C(O)[C@H](O)C4O)[C@@H](O)[C@@H]3O)[C@H](O)C2O)C(O)C(O)C1O` (some centres not stated), for which the “activity change, positive = activation” value is 2.19%.

With `O=C1CCC/C=C/C[C@@H](CC(=O)N(CCO)Cc2ccccc2)C(=O)NC[C@H](c2ccccc2)O1`, the “activity change, positive = activation” value was 0.64%.

Take `O=C(O)/C=C/c1ccc2c(c1)OCCO2`: the “activity change, positive = activation” value was 1.53%.

For the compound `COc1ccc(CCOC2OC(CO)C(OC(=O)/C=C/c3ccc(O)c(OC)c3)C(O[C@H]3O[C@@H](C)[C@H](O)[C@@H](O)[C@H]3O)C2O)cc1O` (some centres not stated), the “activity change, positive = activation” value was -0.634%.

Regarding `Cc1cccc(NC(=O)c2ccc(S(=O)(=O)N(C)c3ccccc3)cc2)n1`, the “activity change, positive = activation” value is 7.09%.

`O=C(Cn1cc(C(F)(F)F)ccc1=O)Nc1ccc2c(c1)OCCO2`: the “activity change, positive = activation” value is -1.81%.

On to `CC[C@]12c3[nH]c4cc(CCC(=O)N(C)C)ccc4c3CCN1C(=O)[C@@H](CC(=O)NCC13CC4CC(CC(C4)C1)C3)C[C@@H]2C(=O)N1CCN(C(=O)C2CC2)CC1`, for which the “activity change, positive = activation” value is 7.54%.

With `O=C(Nc1cccc(S(=O)(=O)N2CCCCC2)c1)c1cncc(Br)c1`, the “activity change, positive = activation” value is 0.992%.

For the compound `Cc1noc(C)c1S(=O)(=O)N(C)C[C@H]1Oc2c(NC(=O)Nc3ccc4c(c3)OCO4)cccc2C(=O)N([C@H](C)CO)C[C@@H]1C`, the “activity change, positive = activation” value is -4.87%.

For `CC[C@]12c3[nH]c4ccc(Cl)cc4c3CCN1C(=O)[C@@H](CC(=O)NCCCOC)C[C@@H]2C(=O)N1CCN(C(=O)c2ccco2)CC1`, the “activity change, positive = activation” value is -3.84%.

Regarding `C=CCC[C@H](Cc1ccc(F)cc1)C(=O)OC[C@@H](Cc1c[nH]c2ccccc12)NC(=O)[C@H](CC=C)CC(=O)N[C@H](CO)Cc1ccccc1`, the “activity change, positive = activation” value was -2.92%.

Consider `CC[C@@]1(C(=O)OC)N[C@H](CN(C)C(C)=O)[C@@H]2C(=O)N(C)C(=O)[C@@H]21`, for which the “activity change, positive = activation” value is 4.26%.

Take `Cn1c(-c2ccc(C(F)(F)F)cc2)cc2onc(-c3ccccc3)c2c1=O`: the Potency is 22.4 µM (active).

For the compound `CC[C@]1(C(=O)OC)[C@H]2C(=O)N(Cc3ccccc3)C(=O)[C@H]2[C@H]2CN=C(SCc3ccccc3)N21`, the “activity change, positive = activation” value is 33.6%.

Consider `O=C(C[C@H]1C[C@H](C(=O)N2CCOCC2)[C@@]2(CCC3CCCC3)c3[nH]c4ccc(Cl)cc4c3CCN2C1=O)NCc1ccco1`, for which the “activity change, positive = activation” value is -4.21%.

Turning to `COc1ccc(CNc2nc(NCc3ccc(OC)cc3)c3ncn(C4CCCC4)c3n2)cc1`, the “activity change, positive = activation” value was 9.86%.

In the case of `Cc1ccc(S(=O)(=O)N2CCN(C(=O)CN3C(=O)NC(C)(c4ccc(Cl)cc4)C3=O)CC2)c(C)c1` (configuration not stated), the “activity change, positive = activation” value is 11.7%.

As to `COC(=O)c1ccc(CNC(=O)c2ccc(S(=O)(=O)N3CCCCCC3)cc2)cc1`, the “activity change, positive = activation” value was -2%.

Regarding `CC[C@]1(C(=O)OC)[C@H]2C(=O)N(Cc3ccccc3)C(=O)[C@H]2[C@H]2CN=C(SCc3ccc(C#N)cc3)N21`, the “activity change, positive = activation” value is -2.09%.

With `CN(c1ccccc1)S(=O)(=O)c1cc(C(=O)N2CCN(c3ncccn3)CC2)ccc1Cl`, the “activity change, positive = activation” value was -1.11%.

As to `CN=C(Nc1cccc(S(=O)(=O)N2CCOCC2)c1)c1ccccc1`, the “activity change, positive = activation” value is -9.42%.

With `O=C(COC(=O)c1ccncc1)Nc1ccc2c(c1)OCO2`, the “activity change, positive = activation” value was 0.759%.

Turning to `CN(C(=O)c1cccc(NC(=O)Cc2cccc([N+](=O)[O-])c2)c1)C1CCCCC1`, the “activity change, positive = activation” value is -1.26%.

In the case of `COc1ccc(-c2nn(-c3ccccc3)cc2/C=N/Nc2ccccn2)cc1OC`, the “activity change, positive = activation” value was 0.301%.

As to `O=C(/C=C/c1ccc(Cl)c([N+](=O)[O-])c1)c1ccc(O)cc1`, the “activity change, positive = activation” value was -13.6%.

Consider `COc1cc(C(=O)OCc2cc(=O)n3ccsc3n2)ccc1OC(C)C`, for which the “activity change, positive = activation” value was 24.6%.

For `COc1cc(C2CC(=O)Oc3cc(OC)c(OC)c(OC)c32)cc(OC)c1OC` (configuration not stated), the “activity change, positive = activation” value was -8.59%.

With `COc1cc(NC(=O)c2[nH]cnc2C(N)=O)cc(C(=O)Nc2cccc(C(F)(F)F)c2)c1`, the “activity change, positive = activation” value is -11.8%.

In the case of `C[C@H](CO)N1C[C@H](C)[C@H](CN(C)C(=O)Nc2ccc(C(F)(F)F)cc2)Oc2c(NC(=O)c3ccncc3)cccc2C1=O`, the “activity change, positive = activation” value was -2.92%.

Turning to `C=CC1=C(C(=O)O)N2C(=O)[C@@H](NC(=O)/C(=N\OCC(=O)O)c3csc(N)n3)[C@H]2SC1`, the “activity change, positive = activation” value was -3.99%.

Regarding `Cc1nn(-c2ccccc2)c(Cl)c1C(=O)Nc1ccccc1`, the “activity change, positive = activation” value was 10%.

For the compound `O=C1[C@@H](c2ccccc2)[C@@H](c2ccccc2)N1c1cccnc1`, the “activity change, positive = activation” value is -20.3%.

For the compound `CC[C@]12c3[nH]c4cc(CCC(=O)N(C)C)ccc4c3CCN1C(=O)[C@@H](CC(=O)NCc1ccco1)C[C@@H]2C(=O)N1CCN(C(=O)c2ccco2)CC1`, the “activity change, positive = activation” value was -0.895%.

As to `CC1(C)CC[C@@]2(C(=O)O)C(C1)C1=CCC3[C@@]4(C)CC[C@H](O)C(C)(C)C4CC[C@@]3(C)[C@]1(C)C[C@H]2O` (some centres not stated), the “activity change, positive = activation” value is -3.51%.

Consider `CSCCC1NC(=O)N(CC(=O)Nc2cccc(S(=O)(=O)N3CCCCCC3)c2)C1=O` (configuration not stated), for which the “activity change, positive = activation” value is -6.05%.
